Measurements as given in PubChem BioAssay AID1159580 (chemical genetic matrix, 2015).
Hit rate of the full screen: of about 5,500 compounds, about 2,000 (36%) were called active. Another 18% or so got no clear call; they are omitted. No stated cut-off is given here; in the data, active means normalized growth mostly below about 0.91 (no sharp cut-off); inconclusive means no clear call, values can overlap the other calls; inactive means mostly above about 0.92. This is one part of the list.

Experiment: chemical genetic growth profiling, strain panel (AID 1159580);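 further: tested at 20 µM; growth read once vehicle control cultures reached saturation at 30 °C; 1 = growth at the plate median or of vehicle wells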
Conditions: S. cerevisiae deletion strains, growth OD

Measured: normalized growth

CC(=O)O[C@@H]1CC2C(C)(C)[C@H](O)C[C@H](O)[C@]2(C)C2CC[C@@]3(C)C(=CC(=O)O[C@H]3c3ccoc3)[C@@]21C (stereo not given in full)
inactive: locus YAL021C, strain ccr4, stronger effect = lower value 0.977 | locus YAL026C, strain drs2, stronger effect = lower value 0.988 | locus YAL030W, strain snc1, stronger effect = lower value 1 | locus YBL061C, strain skt5, stronger effect = lower value 1 | locus YBR009C, strain hhf1, stronger effect = lower value 1.02 | locus YBR023C, strain chs3, stronger effect = lower value 0.991 | locus YBR171W, strain sec66, stronger effect = lower value 1.01 | locus YBR231C, strain swc5, stronger effect = lower value 1 | locus YBR279W, strain paf1, stronger effect = lower value 0.979 | locus YCL011C, strain gbp2, stronger effect = lower value 0.969 | locus YCL016C, strain dcc1, stronger effect = lower value 0.973 | locus YCL069W, strain vba3, stronger effect = lower value 0.99 | locus YCR088W, strain abp1, stronger effect = lower value 0.992 | locus YDL005C, strain med2, stronger effect = lower value 0.981 | locus YDL040C, strain nat1, stronger effect = lower value 0.99 | locus YDR001C, strain nth1, stronger effect = lower value 0.979 | locus YDR069C, strain doa4, stronger effect = lower value 0.983 | locus YDR137W, strain rgp1, stronger effect = lower value 0.981 | locus YDR159W, strain sac3, stronger effect = lower value 0.978 | locus YDR195W, strain ref2 0.989 | locus YDR297W, strain sur2, stronger effect = lower value 0.98 | locus YDR334W, strain swr1, stronger effect = lower value 0.977 | locus YDR335W, strain msn5, stronger effect = lower value 0.973 | locus YDR392W, strain spt3, stronger effect = lower value 0.914 | locus YEL003W, strain gim4, stronger effect = lower value 1.01 | locus YEL037C, strain rad23, stronger effect = lower value 0.99 | locus YEL061C, strain CIN8 (second series), stronger effect = lower value 0.995 | locus YER015W, strain faa2, stronger effect = lower value 0.976 | locus YER016W, strain bim1, stronger effect = lower value 1.01 | locus YER111C, strain swi4, stronger effect = lower value 0.978 | locus YER155C, strain BEM2 (second series), stronger effect = lower value 1.04 | locus YFR010W, strain ubp6, stronger effect = lower value 1.02 | locus YGL167C, strain pmr1, stronger effect = lower value 0.991 | locus YGL173C, strain kem1, stronger effect = lower value 1.05 | locus YGL227W, strain vid30, stronger effect = lower value 0.986 | locus YGL240W, strain doc1, stronger effect = lower value 1.03 | locus YGL253W, strain hxk2, stronger effect = lower value 0.941 | locus YHR013C, strain ard1, stronger effect = lower value 0.952 | locus YHR027C, strain rpn1, stronger effect = lower value 0.979 | locus YHR142W, strain chs7, stronger effect = lower value 0.945 | locus YJL092W, strain hpr5, stronger effect = lower value 0.985 | locus YJL095W, strain BCK1 (second series), stronger effect = lower value 0.991 | locus YJL115W, strain asf1, stronger effect = lower value 0.963 | locus YJL129C, strain trk1, stronger effect = lower value 0.994 | locus YJL154C, strain vps35, stronger effect = lower value 0.981 | locus YJL164C, strain tpk1, stronger effect = lower value 0.992 | locus YJL166W, strain qcr8, stronger effect = lower value 1.02 | locus YKL160W, strain elf1, stronger effect = lower value 0.981 | locus YKR026C, strain gcn3, stronger effect = lower value 0.989 | locus YKR091W, strain srl3, stronger effect = lower value 0.976 | locus YLL001W, strain dnm1, stronger effect = lower value 0.998 | locus YLL026W, stronger effect = lower value 0.996 | locus YLL041C, strain sdh2, stronger effect = lower value 0.984 | locus YLR027C, strain aat2, stronger effect = lower value 1.01 | locus YLR221C, strain rsa3, stronger effect = lower value 1.03 | locus YLR258W, strain gsy2, stronger effect = lower value 0.974 | locus YLR262C, strain YPT6 (second series), stronger effect = lower value 0.967 | locus YLR320W, strain mms22, stronger effect = lower value 1.02 | locus YLR342W, strain FKS1, stronger effect = lower value 0.991 | locus YLR357W, strain rsc2, stronger effect = lower value 0.984 | locus YLR370C, strain arc18, stronger effect = lower value 0.983 | locus YLR384C, strain iki3, stronger effect = lower value 0.978 | locus YML120C, strain ndi1, stronger effect = lower value 1.01 | locus YMR058W, strain fet3, stronger effect = lower value 1 | locus YMR125W, strain sto1, stronger effect = lower value 0.991 | locus YMR129W, stronger effect = lower value 0.972 | locus YMR205C, strain PFK2, stronger effect = lower value 1.04 | locus YMR231W, strain pep5, stronger effect = lower value 1 | locus YNL071W, strain lat1, stronger effect = lower value 1 | locus YNL209W, strain ssb2, stronger effect = lower value 0.968 | locus YNL248C, strain rpa49, stronger effect = lower value 0.967 | locus YNL322C, strain KRE1 (second series), stronger effect = lower value 1.01 | locus YNR049C, strain mso1, stronger effect = lower value 0.961 | locus YOR001W, strain rrp6, stronger effect = lower value 1.03 | locus YOR070C, strain gyp1, stronger effect = lower value 0.989 | locus YOR080W, strain dia2, stronger effect = lower value 0.986 | locus YOR083W, strain WHI5, stronger effect = lower value 0.954 | locus YOR106W, strain vam3, stronger effect = lower value 0.946 | locus YOR265W, strain rbl2, stronger effect = lower value 0.991 | locus YOR270C, strain vph1, stronger effect = lower value 0.926 | locus YOR290C, strain snf2, stronger effect = lower value 0.942 | locus YPL051W, strain arl3, stronger effect = lower value 0.994 | locus YPL078C, strain atp4, stronger effect = lower value 0.988 | locus YPL106C, strain sse1, stronger effect = lower value 0.975 | locus YPL240C, strain hsp82, stronger effect = lower value 0.994
